# Among all 360,000 compounds or so, about 3,700 (1%) were called active. Not shown: some 2% with an inconclusive outcome.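 How the source made its calls: active means normalized GFP-positive differentiation at or above the plate's own cutoff, the solvent-only control mean plus 3 SD; inconclusive means no clear call, values can overlap the other calls; inactive means the rest.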 Shown is part of a subset that was picked to be rich in actives.
# Assay: HoxA9-arrested leukemia cell differentiation promoters – flow cytometry, MLPCN library, primary screen (AID 624256);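 on GFP+ MAC1+ double positive: cells exposed to compound for four days before flow analysis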;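 on normalized GFP-positive differentiation: cells exposed to compound for four days before flow analysis; 0% = DMSO wells and 100% = fulvestrant positive control at 5 µM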
# Settings: ER-HoxA9 myeloid progenitors, lysozyme-GFP differentiation, at 10 µM; GFP+ MAC1+ double positive: measured here: differentiation confirmed by MAC1 staining, stronger effect = higher value; normalized GFP-positive differentiation: stronger effect = higher value
SMILES,GFP+ MAC1+ double positive [%],outcome,normalized GFP-positive differentiation
COc1ccc(S(=O)(=O)NC(=O)C2(C)CCN2C(=O)COc2ccc(Cl)cc2)cc1 (stereo not drawn),0.8,inactive,
CC1(C(=O)NCc2ccccc2)CN(S(C)(=O)=O)CC(=O)N1CC(F)(F)F (stereo not drawn),1.4,inactive,
CCc1noc(C)c1C(=O)Nc1nc(-c2ccccc2)cs1,2.2,,32.2% (active)
O=C(NC1C2CC3CC(C2)CC1C3)c1ccc(N2CCNCC2)c([N+](=O)[O-])c1 (stereo not drawn),0.8,,16.7% (active)
O=C(c1ccc(Oc2ccc(Cl)cc2)c([N+](=O)[O-])c1)N1CCCC1,0.9,inactive,
COc1ccccc1CN1CCCC(N2CCN(c3ccc(F)cc3)CC2)C1 (stereo not drawn),0.5,inactive,
Cc1cc(C)cc(NC(=O)CCN2C(=O)c3ccccc3C2=O)c1,0.5,inactive,
Nc1ccccc1SC(C[N+](=O)[O-])c1ccccc1 (stereo not drawn),1.1,inactive,
CC(=O)c1ccc(S(=O)(=O)N2CCN(c3nc4c(C)c(C)ccc4cc3C#N)CC2)cc1,0.3,inactive,
CN(Cc1ccccn1)Cc1nc(-c2ccc(Cl)cc2)no1,0.5,,34.3% (active)
O=C(OC1CC2CC1[C@H]1CCCCN1C2=O)N1CCOCC1 (stereo partly drawn),0.9,inactive,
C#Cc1ccc(NC(=O)C2(C)CCN2C(=O)Cc2ccc(-c3ccccc3)cc2)cc1 (stereo not drawn),0.8,inactive,
Cc1ccc(S(=O)(=O)N(C)c2nc3ccccc3n3c(C(C)C)nnc23)cc1,2,,94.1% (active)
COc1ccccc1C(=O)N/C(=C/c1ccco1)C(=O)Nc1ccc(C(=O)O)cc1,1.5,inactive,
Cc1ccc(S(=O)(=O)NCCSC(C)(C)C)cc1,5.2,,17.8% (active)
CC1(C(=O)NS(=O)(=O)c2ccccc2)CCN1C(=O)c1ccccc1 (stereo not drawn),0.9,inactive,
Cc1cc(C)n2c(Nc3c(C)cccc3C)c(CCc3ccccc3)nc2n1,0.8,inactive,
CC(C)CNC(=O)COC(=O)/C=C/c1ccccc1[N+](=O)[O-],4.9,,14.3% (active)
CCCS(=O)(=O)NC(=O)C1(C)CCCN(C(=O)c2cc(C)on2)C1 (stereo not drawn),0.6,inactive,
COc1ccc(S(=O)(=O)N2CCOCC2)cc1NC(=O)COc1ccccc1,0.8,inactive,
CC1(C(=O)OCC(=O)Nc2ncc(Cl)cc2Cl)CC1(Cl)Cl (stereo not drawn),0.3,inactive,

SMILES,GFP+ MAC1+ double positive [%],outcome,normalized GFP-positive differentiation
CN1C=CC=C/C1=C1\SC(=S)N(Cc2ccccc2)C1=O,0.2,inactive,
Cc1cc(Cl)ccc1-c1nc(NCCN(C)C)nc2ccsc12,1.3,inactive,
COc1cccc(NC(=O)[C@H](Cc2c[nH]c3ccccc23)NC(=O)[C@@H]2Cc3ccccc3CN2)c1,5.1,,8.43% (active)
O=C(NCc1cccnc1)c1cc(C2CCCN(C(=O)C3CCCCC3)C2)on1 (stereo not drawn),0.6,inactive,
O=C(NCc1ccccn1)[C@@H]1CCCN1C(=O)[C@@H]1CCCN1C(=O)c1ccccc1,1.4,inactive,
O=C(NC1CCCC1)C1c2ccccc2OCC(=O)N1CC(F)(F)F (stereo not drawn),0.5,inactive,
CCCCc1c(-c2ccc(Cl)cc2)ncn1CCc1ccccc1OC,2.2,inactive,
Cc1nc(Nc2ccccc2F)c2nnn(Cc3ccccc3Cl)c2n1,0.5,inactive,
CN(C(=O)COC(=O)c1ccc(Br)o1)c1c(N)n(Cc2ccccc2)c(=O)[nH]c1=O,0.6,inactive,
Cc1ccc2cccc([N+](=O)[O-])c2n1,0.8,inactive,
CCCNC(=O)C1(C)CCN(C(=O)c2cc(F)ccc2C)C1 (stereo not drawn),1.2,inactive,
CC1(C(=O)NS(=O)(=O)c2cccc(F)c2)CCN1C(=O)Cc1ccc(Cl)cc1Cl (stereo not drawn),0.9,inactive,
c1ccc(COc2nsnc2N2CCOCC2)cc1,2.7,inactive,
Cc1cc(NC(=O)CSc2nc3c(cc2C#N)CCCCC3)no1,0,inactive,
O=C(NCc1ccc(F)cc1)c1cc(C2CCCCN2C(=O)C2CCCCC2)on1 (stereo not drawn),1.3,inactive,
CCCc1nc2c3ccccc3ccn2c1Cc1ccccc1C(F)(F)F,1.1,inactive,
Cc1ccc2nc(-c3ccco3)c(Cc3cccc(Cl)c3)n2c1,0.9,inactive,
Cc1cc2c(cc1C)N1C(=O)c3cc4ccccc4cc3NC(=O)C1C(=O)N2 (stereo not drawn),1.5,inactive,
Cc1ccc(S(=O)(=O)c2nc(NCCCn3ccnc3)sc2Cl)cc1,0.5,inactive,
c1ccc2c(CCN3CCNC[C@H]3Cc3cccc4ccccc34)cccc2c1,6,inactive,
CCc1ccc(CN(C)C(=O)CCc2nnc(-c3ccc(-c4ccccc4)cc3)o2)nc1,0.1,inactive,

SMILES,GFP+ MAC1+ double positive [%],outcome,normalized GFP-positive differentiation
COc1cccc(CN(C)C(=O)CC[C@H]2O[C@@H](n3cnc4c(NC(=O)c5ccccc5)ncnc43)[C@H](O)[C@@H]2O)c1,0.5,inactive,
CCC(C)CN1C(=O)CSCC1(C)C(=O)NCc1ccccc1 (stereo not drawn),1.5,inactive,
N#CCCN(C(=O)COC(=O)c1ccc(S(=O)(=O)N2CCCCCC2)cc1)c1ccccc1,0.7,inactive,
Cc1nc2c(OCc3cccc(Cl)c3)cccn2c1N(C)CC1CC1,0.4,inactive,
C[C@]12c3[nH]c4ccc(Cl)cc4c3CCN1C(=O)[C@@H](CC(=O)NCCCn1ccnc1)C[C@@H]2C(=O)N1CCOCC1,0.6,inactive,
CCOC(=O)C(C(=O)OCC)C(C#N)c1ccccc1 (stereo not drawn),3.3,,9.91% (active)
Cc1ccc(-n2c(SCC(=O)Nc3ncc(Cl)cc3Cl)nc3ccccc32)cc1,11.5,,162% (active)
CCOP(=O)(OCC)C(Cc1ccccc1)N=C(c1ccccc1)c1ccccc1 (stereo not drawn),1,inactive,
Cc1cc(NC(=O)CSc2nc(C(C)C)nc3sc4c(c23)CCC(C)C4)no1 (stereo not drawn),6.9,,29.7% (active)
Cc1ccc2cc(CN(c3ccc(C)c(C)c3)S(C)(=O)=O)c(=O)[nH]c2c1,0.3,inactive,
COc1ccc(CCN=C2SCC(=O)N2Cc2ccccc2)cc1OC,0.1,inactive,
CCOc1ncccc1C(=O)NCCc1ccc(OC)cc1,0.2,inactive,
CCOc1ccc(CCN2C(=S)N([C@@H](CC(C)C)CN3CCC[C@@H]3CN3C(=S)NC[C@@H]3Cc3ccc(O)cc3)C[C@@H]2CC(C)C)cc1,0.7,inactive,
CCOC(=O)[C@]12CCCC=C1N(CCC1=CCCCC1)C(=O)[C@H](CC(=O)N1CCCCC1)C2,3,inactive,
C[C@H]([C@@H](O)[C@@H](O)[C@@H](C)C(C)(C)C)[C@H]1CC[C@H]2C3CC[C@H]4C[C@H](OS(=O)(=O)O)[C@@H](OS(=O)(=O)O)C[C@]4(C)[C@H]3CC[C@]12C (stereo partly drawn),3.3,inactive,
CCOC(=O)[C@]12CCCC=C1N(CCC1=CCCCC1)C(=O)[C@H](CC(=O)NCCCOC)C2,2.8,inactive,
CCc1ccc(C(=O)OCC(=O)Nc2cccc(S(=O)(=O)NC3=NCCCCC3)c2)cc1,0.1,inactive,
CN(C)CCNC(=O)/C(=C/c1cccc([N+](=O)[O-])c1)NC(=O)c1ccccc1,0.5,inactive,
O=C(Cc1ccc(-c2ccccc2)cc1)NC(c1ccccc1)c1ccccc1,0.3,inactive,
Cc1ccc(CN2CC(N3CCC(Cc4ccccc4)CC3)CS2(=O)=O)cc1 (stereo not drawn),1.6,inactive,
Cc1ccc(Nc2nc(Cl)c(C=O)s2)cc1,1.3,,146% (active)

SMILES,GFP+ MAC1+ double positive [%],outcome,normalized GFP-positive differentiation
Cc1ccc(S(=O)(=O)N2CC[C@H]3[C@@H](C2)C(=O)C[C@@H](c2ccccc2)N3S(=O)(=O)c2ccc(C)cc2)cc1,2.5,inactive,
O=C(O)Cc1ccc(-c2ccccc2)cc1,2.6,,92.4% (active)
COc1ccc(NCCc2ccccn2)cc1,0.7,inactive,
COc1ccccc1C(=O)OCC(=O)Nc1cccc(S(=O)(=O)NC2=NCCCCC2)c1,1.4,inactive,
Cc1ccc(N2C(=O)c3ccccc3C2(O)c2ncc[nH]2)cc1 (stereo not drawn),1.1,inactive,
O=c1oc2ccccc2c(=O)c2ccccc12,1.6,inactive,
CC(=O)N1CCN(Cc2cc(=O)oc3cc(C)ccc23)CC1,1.6,inactive,
CN(C)C1CN(Cc2cn(Cc3ccccc3)nn2)S(=O)(=O)C1 (stereo not drawn),1.6,inactive,
CC(NC(=O)COC(=O)c1ccc(Cl)cc1O)c1ccc(F)cc1 (stereo not drawn),6.2,,140% (active)
CS(=O)(=O)N1CCN(c2ccc(C(=O)NC3C4CC5CC(C4)CC3C5)cc2[N+](=O)[O-])CC1 (stereo not drawn),1,inactive,
N#Cc1ccc(C(C(=O)NCc2ccccc2)n2c(=O)c(-c3ccco3)nc3ccccc32)cc1 (stereo not drawn),2.4,inactive,
Cc1ccc(-c2ccnc3[nH]n(-c4ccccc4)c(=O)c23)cc1,0.4,,17.5% (active)
CC1CCCCN1C(=O)Cn1c(=O)oc2cc(S(=O)(=O)N3CCCCC3)ccc21 (stereo not drawn),6.7,,53.2% (active)
COc1ccc(-c2csc3ncnc(N4CCN(S(=O)(=O)c5ccccc5C#N)CC4)c23)cc1,1.7,inactive,
CCCN(CCC)c1nc2c(C)cccn2c(=O)c1/C=C1/SC(=S)N(Cc2ccco2)C1=O,9.4,,389% (active)
C/C(=N\NC(=O)c1ccc(CSc2nc(C)cc(C)n2)cc1)C1CCCCC1,1.3,,21.9% (active)
CCOC(=O)/C=C/C(=O)OCC(=O)NC(c1ccccc1)c1ccccc1,0.4,inactive,
CCOC(=O)[C@]12CCCC=C1N(CCC1=CCCCC1)C(=O)[C@H](CC(=O)N1CCOCC1)C2,4.8,inactive,
CCOC(=O)[C@]12CCC=C1N(Cc1ccccc1)C(=O)[C@H](CC(=O)N1CCCC1)C2,0.9,inactive,
Cc1cc(=O)oc2c3c(cc(OCC(=O)NCC(O)c4ccccc4)c12)OC(C)(C)CC3 (stereo not drawn),7.8,inactive,
COC(=O)[C@]12CCCCC=C1N(Cc1cccc3ccccc13)C(=O)[C@H](CC(=O)N1CCOCC1)C2,0.7,inactive,

# From PubChem BioAssay AID624256 (NMMLSC, 2012)
